# Paper PMC5540273 (PLoS ONE, 2017)
# What was measured:
# Conditions in all cases: concentration: 1 μM, replicates: in singlicate; n = 1
# [1] = system: IRAK3
# [2] = system: IRAK4
# [3] = system: ITK
# [4] = system: JAK1(JH1domain-catalytic)
# [5] = system: JAK1(JH2domain-pseudokinase)
# [6] = system: JAK2(JH1domain-catalytic)
# [7] = system: JAK3(JH1domain-catalytic)
# [8] = system: T1, JNK1
# T1 construct: gene MAPK8
# [9] = system: T2, JNK2
# T2 construct: gene MAPK9
# [10] = system: T3, JNK3
# T3 construct: gene MAPK10
# [11] = system: KIT-autoinhibited
# [12] = system: KIT
# [13] = system: LATS1
# [14] = system: LATS2
# [15] = system: LCK
# [16] = system: LIMK1
# [17] = system: LIMK2
# [18] = system: T4, LKB1
# T4 construct: gene STK11
# [19] = system: T5, LOK
# T5 construct: gene STK10
# [20] = system: LRRK2
# 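Also: KINOMEscan kinase panel screen.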
smiles,measurement,setting,value
c1ccc(-c2cc(-c3c[nH]nc3-c3ccccn3)ccn2)cc1 [GW576604],%Inh,[1],0%
same,%Inh,[2],9%
same,%Inh,[3],3%
same,%Inh,[4],17%
same,%Inh,[5],0%
same,%Inh,[6],6%
same,%Inh,[7],0%
same,%Inh,[8],35%
same,%Inh,[9],65%
same,%Inh,[10],70%
same,%Inh,[11],0%
same,%Inh,[12],9%
same,%Inh,[13],0%
same,%Inh,[14],0%
same,%Inh,[15],0%
same,%Inh,[16],0%
same,%Inh,[17],0%
same,%Inh,[18],17%
same,%Inh,[19],0%
same,%Inh,[20],0%
CCn1cnc2c(N)ncnc21 [GW345098],%Inh,[1],10%
same,%Inh,[2],0%
same,%Inh,[3],16%
same,%Inh,[4],10%
same,%Inh,[5],19%
same,%Inh,[6],7%
same,%Inh,[7],17%
same,%Inh,[8],16%
same,%Inh,[9],0%
same,%Inh,[10],0%
same,%Inh,[11],7%
same,%Inh,[12],20%
same,%Inh,[13],0%
same,%Inh,[14],21%
same,%Inh,[15],5%
same,%Inh,[16],26%
same,%Inh,[17],27%
same,%Inh,[18],26%
same,%Inh,[19],25%
same,%Inh,[20],0%
Cl.Oc1cccc(Nc2ccnc3cc(-c4ccncc4)ccc23)c1 [GW494601],%Inh,[1],57%
same,%Inh,[2],1%
same,%Inh,[3],0%
same,%Inh,[4],65%
same,%Inh,[5],0%
same,%Inh,[6],50%
same,%Inh,[7],18%
same,%Inh,[8],14%
same,%Inh,[9],37%
same,%Inh,[10],21%
same,%Inh,[11],32%
same,%Inh,[12],99.8%
same,%Inh,[13],6%
same,%Inh,[14],0%
same,%Inh,[15],98.7%
same,%Inh,[16],0%
same,%Inh,[17],6%
same,%Inh,[18],0%
same,%Inh,[19],31%
same,%Inh,[20],75%
O=C(NOCC1CC1)c1ccc(F)c(F)c1Nc1ccc(I)cc1Cl,%Inh,[1],0%
same,%Inh,[2],0%
same,%Inh,[3],0%
same,%Inh,[4],0%
same,%Inh,[5],0%
same,%Inh,[6],0%
same,%Inh,[7],0%
same,%Inh,[8],0%
same,%Inh,[9],0%
same,%Inh,[10],0%
same,%Inh,[11],0%
same,%Inh,[12],0%
same,%Inh,[13],0%
same,%Inh,[14],7%
same,%Inh,[15],0%
same,%Inh,[16],0%
same,%Inh,[17],0%
same,%Inh,[18],0%
same,%Inh,[19],0%
same,%Inh,[20],0%
COc1ccc(Nc2nccc(N3CCC(NC(=O)Nc4cccc(C(C)=O)c4)C3)n2)cc1 (stereo not shown) [GSK1379731],%Inh,[1],0%
same,%Inh,[2],4%
same,%Inh,[3],14%
same,%Inh,[4],0%
same,%Inh,[5],0%
same,%Inh,[6],17%
same,%Inh,[7],0%
same,%Inh,[8],14%
same,%Inh,[9],15%
same,%Inh,[10],4%
same,%Inh,[11],0%
same,%Inh,[12],49%
same,%Inh,[13],0%
same,%Inh,[14],0%
same,%Inh,[15],0%
same,%Inh,[16],1%
same,%Inh,[17],0%
same,%Inh,[18],5%
same,%Inh,[19],0%
same,%Inh,[20],2%
NS(=O)(=O)c1cccc(-c2ccc3nccc(-c4cccc(S(N)(=O)=O)c4)c3c2)c1 [GW867253],%Inh,[1],0%
same,%Inh,[2],0%
same,%Inh,[3],0%
same,%Inh,[4],0%
same,%Inh,[5],38%
same,%Inh,[6],8%
same,%Inh,[7],0%
same,%Inh,[8],30%
same,%Inh,[9],5%
same,%Inh,[10],0%
same,%Inh,[11],25%
same,%Inh,[12],0%
same,%Inh,[13],0%
same,%Inh,[14],0%
same,%Inh,[15],0%
same,%Inh,[16],0%
same,%Inh,[17],0%
same,%Inh,[18],0%
same,%Inh,[19],2%
same,%Inh,[20],0%
CC(=O)Nc1ccc(COc2ccc(Nc3ccnc4cc(-c5ccccn5)ccc34)cc2)cc1.Cl [GW440148],%Inh,[1],6%
same,%Inh,[2],0%
same,%Inh,[3],0%
same,%Inh,[4],22%
same,%Inh,[5],0%
same,%Inh,[6],18%
same,%Inh,[7],0%
same,%Inh,[8],0%
same,%Inh,[9],17%
same,%Inh,[10],9%
same,%Inh,[11],72%
same,%Inh,[12],100%
same,%Inh,[13],0%
same,%Inh,[14],0%
same,%Inh,[15],31%
same,%Inh,[16],0%
same,%Inh,[17],0%
same,%Inh,[18],20%
same,%Inh,[19],7%
same,%Inh,[20],0%
CN1c2ccc(CNc3ccc(F)cc3)cc2-c2c(cnn2C)S1(=O)=O,%Inh,[1],0%
same,%Inh,[2],0%
same,%Inh,[3],0%
same,%Inh,[4],2%
same,%Inh,[5],20%
same,%Inh,[6],0%
same,%Inh,[7],0%
same,%Inh,[8],0%
same,%Inh,[9],0%
same,%Inh,[10],0%
same,%Inh,[11],15%
same,%Inh,[12],0%
same,%Inh,[13],0%
same,%Inh,[14],0%
same,%Inh,[15],7%
same,%Inh,[16],0%
same,%Inh,[17],0%
same,%Inh,[18],8%
same,%Inh,[19],0%
same,%Inh,[20],0%
